Measured values published in PubChem BioAssay (NCI).
About 79,000 compounds went through this panel and 15% of them were active in at least one assay; those are over-represented in the sample as a whole. The source made the active and inactive calls. No stated cut-off is given here; in the data, active means growth inhibition above about 70%; inactive means the rest.

Key:
[1] = NCI Yeast Anticancer Drug Screen. Data for the rad52 strain (AID 147);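 further: 0% = growth of vehicle-treated control cultures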; details: S. cerevisiae rad52 mutant growth inhibition, active compounds read high
Summary of the method: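 Yeast strain carrying a DNA damage repair alteration was exposed to test compounds. Growth inhibition was measured relative to vehicle-treated controls.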

[2] = NCI Yeast Anticancer Drug Screen. Data for the wt1 strain (AID 149);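 further: 0% = growth of vehicle-treated wt1 cultures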; details: S. cerevisiae wt1 strain (SPY 50644) growth inhibition, active compounds read high
Summary of the method: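 Readout: yeast growth inhibition, normalised to vehicle controls, in the wt1 strain exposed to test compounds.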

[3] = NCI Yeast Anticancer Drug Screen. Data for the rad50EPP+ strain (AID 151);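 further: 0% = growth of vehicle-treated control cultures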; details: S. cerevisiae rad50 mutant strain, active compounds read high
Summary of the method: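 Yeast strain carrying rad50 alteration (rad50EPP+) exposed to compounds; growth inhibition measured relative to vehicle-treated controls.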

[4] = NCI Yeast Anticancer Drug Screen. Data for the mgt1 strain (AID 153); details: S. cerevisiae mgt1 mutant growth inhibition, active compounds read high
Summary of the method: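 Yeast mgt1 strain (DNA repair/cell-cycle alteration panel) exposed to compounds; growth inhibition measured relative to vehicle-treated controls.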

[5] = NCI Yeast Anticancer Drug Screen. Data for the rad50 strain (AID 155);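 further: 0% = growth of vehicle-only cultures of the same strain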; details: S. cerevisiae rad50 strain growth inhibition, active compounds read high
Summary of the method: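 Compounds were tested on a yeast strain with an engineered DNA damage repair alteration; the reported value is growth inhibition normalised to vehicle treatment.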

[6] = NCI Yeast Anticancer Drug Screen. Data for the mec2-1 strain (AID 157); details: S. cerevisiae mec2-1 strain, active compounds read high
Summary of the method: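 mec2-1 yeast strain, carrying an alteration in DNA damage repair or cell cycle control, was exposed to compounds; growth inhibition was measured relative to vehicle-treated controls.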

[7] = NCI Yeast Anticancer Drug Screen. Data for the rad14 strain (AID 159);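 further: 0% = growth of vehicle-treated control cultures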; details: S. cerevisiae rad14 strain growth inhibition, active compounds read high
Summary of the method: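 Compound-treated yeast with a defined DNA-repair lesion; growth inhibition normalised to vehicle-treated cultures.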

[8] = NCI Yeast Anticancer Drug Screen. Data for the sgs1 mgt1 strain (AID 161);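 further: 0% = growth of cultures given vehicle only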; details: S. cerevisiae sgs1 mgt1 strain, active compounds read high
Summary of the method: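 Compounds are added to genetically altered yeast, and growth is compared with cultures given vehicle alone to give percent inhibition.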

[9] = NCI Yeast Anticancer Drug Screen. Data for the CLN2oe strain (AID 163);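 further: 0% = growth of vehicle-only control cultures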; details: S. cerevisiae CLN2oe strain, active compounds read high
Summary of the method: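 Yeast cells carrying a defined cell-cycle control alteration were exposed to test compounds. Growth inhibition was scored against vehicle-treated control cultures.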

[10] = NCI Yeast Anticancer Drug Screen. Data for the cln2 rad14 strain (AID 165);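 further: 0% = growth equal to vehicle treated cultures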; details: S. cerevisiae cln2 rad14 strain, active compounds read high
Summary of the method: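 Yeast carrying cln2 and rad14 alterations (cell cycle control and DNA damage repair) were exposed to compounds. Growth inhibition was measured against vehicle-treated controls.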

[11] = NCI Yeast Anticancer Drug Screen. Data for the bub3 strain (AID 167); details: S. cerevisiae bub3 mutant strain, active compounds read high
Summary of the method: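 Growth of a checkpoint-deficient yeast mutant is measured after compound exposure. Values represent inhibition relative to vehicle.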

[12] = NCI Yeast Anticancer Drug Screen. Data for the wt2 strain (AID 169);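 further: 0% = growth of vehicle-treated yeast cultures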; details: S. cerevisiae wt2 strain growth inhibition, active compounds read high
Summary of the method: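 Yeast cells were exposed to test compounds, and growth inhibition was measured relative to vehicle-treated controls.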

[13] = NCI Yeast Anticancer Drug Screen. Data for the mlh1 strain (AID 171);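 further: 0% = growth of vehicle-treated control cultures of the same strain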; details: S. cerevisiae mlh1 strain growth inhibition, active compounds read high
Summary of the method: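 Yeast carrying a defined genetic alteration in DNA damage repair or cell cycle control were exposed to test compounds. Growth inhibition was measured relative to vehicle-treated controls.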

[14] = NCI Yeast Anticancer Drug Screen. Data for the sgs1 strain (AID 173);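 further: 0% = growth of vehicle-only control cultures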; details: S. cerevisiae sgs1 mutant, active compounds read high
Summary of the method: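 Yeast mutant strains carrying defined defects in DNA damage repair or cell cycle control were exposed to test compounds. Growth inhibition was scored against vehicle-treated controls.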

[15] = NCI Yeast Anticancer Drug Screen. Data for the mlh1 rad18 strain (AID 175); details: S. cerevisiae mlh1 rad18 strain growth inhibition, active compounds read high
Summary of the method: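 Growth inhibition of the yeast strain was measured after compound exposure and expressed relative to vehicle-treated controls. The strain carries defined defects in DNA damage repair.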

[16] = NCI Yeast Anticancer Drug Screen. Data for the rad18 strain (AID 177); details: S. cerevisiae rad18 mutant growth inhibition, active compounds read high
Summary of the method: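 Yeast carrying a defined DNA damage repair alteration were exposed to compounds. Growth inhibition was expressed relative to vehicle-treated controls.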

[17] = at 5.0 µM (retest, dose inferred, filed as 0.5)
[18] = at 50.0 µM (retest, dose inferred, filed as 5.0)

Measured: growth inhibition

CCOC(=O)C1=C(C(=O)c2ccccc2)C(c2ccccc2[N+](=O)[O-])C(C(=O)c2ccccc2)=C(C(=O)OCC)N1
active: [5]; at 50.0 µM 71.6% | [11]; [18] 86%
inactive: [1]; at 1.2 µM -2% | [1]; at 3.7 µM 0% | [1]; at 11.0 µM -1% | [1]; at 33.0 µM 1% | [1]; at 100.0 µM 11% | [2]; at 1.2 µM -2% | [2]; at 3.7 µM -1% | [2]; at 11.0 µM -1% | [2]; at 33.0 µM -1% | [2]; at 100.0 µM -4% | [3]; at 1.2 µM 1% | [3]; at 3.7 µM 7% | [3]; at 11.0 µM 13% | [3]; at 33.0 µM 18% | [3]; at 100.0 µM 27% | [4]; at 1.2 µM 0% | [4]; at 3.7 µM 1% | [4]; at 11.0 µM 0% | [4]; at 33.0 µM 1% | [4]; at 100.0 µM 35% | [5]; at 1.2 µM 0% | [5]; at 3.7 µM -1% | [5]; [17] 2% | [5]; at 11.0 µM -2% | [5]; at 33.0 µM 1% | [5]; [18] 60% | [5]; at 100.0 µM 17% | [6]; at 1.2 µM -3% | [6]; at 3.7 µM -3% | [6]; [17] -4% | [6]; at 11.0 µM -3% | [6]; at 33.0 µM -1% | [6]; [18] 20% | [6]; at 50.0 µM 18.6% | [6]; at 100.0 µM 10% | [7]; at 1.2 µM 0% | [7]; at 3.7 µM 2% | [7]; at 11.0 µM 8% | [7]; at 33.0 µM 9% | [7]; at 100.0 µM 29% | [8]; [17] 9% | [8]; [18] 16% | [8]; at 50.0 µM 41.8% | [9]; at 1.2 µM 0% | [9]; at 3.7 µM 0% | [9]; at 11.0 µM 2% | [9]; at 33.0 µM 3% | [9]; at 100.0 µM 0% | [10]; [17] 7% | [10]; [18] 39% | [10]; at 50.0 µM 16.9% | [11]; at 1.2 µM 6% | [11]; at 3.7 µM 8% | [11]; [17] 3% | [11]; at 11.0 µM 11% | [11]; at 33.0 µM 10% | [11]; at 50.0 µM 19% | [11]; at 100.0 µM 42% | [12]; at 1.2 µM -2% | [12]; at 3.7 µM -1% | [12]; at 11.0 µM -1% | [12]; at 33.0 µM 0% | [12]; at 100.0 µM 10% | [13]; at 1.2 µM -1% | [13]; at 3.7 µM -2% | [13]; at 11.0 µM -2% | [13]; at 33.0 µM 1% | [13]; at 100.0 µM 20% | [14]; at 1.2 µM -2% | [14]; at 3.7 µM 1% | [14]; at 11.0 µM 5% | [14]; at 33.0 µM 7% | [14]; at 100.0 µM 17% | [15]; [17] -21% | [15]; [18] 61% | [15]; at 50.0 µM 65.6% | [16]; at 1.2 µM 0% | [16]; at 3.7 µM 1% | [16]; at 11.0 µM 1% | [16]; at 33.0 µM 7% | [16]; at 100.0 µM 39%

O=C1C(=O)c2ccccc2C=C1[N+](=O)[O-]
inactive: [1]; at 1.2 µM 3% | [1]; at 3.7 µM 11% | [1]; at 11.0 µM 26% | [2]; at 1.2 µM 3% | [2]; at 3.7 µM 5% | [2]; at 11.0 µM 9% | [2]; at 33.0 µM 15% | [2]; at 100.0 µM 26% | [3]; at 1.2 µM -1% | [3]; at 3.7 µM -1% | [3]; at 11.0 µM 5% | [3]; at 33.0 µM 15% | [3]; at 100.0 µM 29% | [4]; at 1.2 µM 2% | [4]; at 3.7 µM 10% | [4]; at 11.0 µM 9% | [4]; at 33.0 µM 15% | [4]; at 100.0 µM 58% | [5]; at 1.2 µM 0% | [5]; at 3.7 µM 9% | [5]; [17] -12% | [5]; at 11.0 µM 12% | [5]; at 33.0 µM 36% | [5]; [18] 30% | [5]; at 50.0 µM 50.5% | [6]; at 1.2 µM 2% | [6]; at 3.7 µM 5% | [6]; [17] 8% | [6]; at 11.0 µM 13% | [6]; at 33.0 µM 18% | [6]; [18] 13% | [6]; at 50.0 µM 29.4% | [6]; at 100.0 µM 35% | [7]; at 1.2 µM 2% | [7]; at 3.7 µM 17% | [7]; at 11.0 µM 15% | [7]; at 33.0 µM 37% | [8]; [17] 14% | [9]; at 1.2 µM 2% | [9]; at 3.7 µM 3% | [9]; at 11.0 µM 9% | [9]; at 33.0 µM 17% | [9]; at 100.0 µM 23% | [10]; [17] -13% | [10]; [18] 14% | [10]; at 50.0 µM 16.8% | [11]; at 1.2 µM 0% | [11]; at 3.7 µM 3% | [11]; [17] -14% | [11]; at 11.0 µM 1% | [11]; at 33.0 µM 4% | [11]; [18] 8% | [11]; at 50.0 µM 8.85% | [11]; at 100.0 µM 49% | [12]; at 1.2 µM 2% | [12]; at 3.7 µM 6% | [12]; at 11.0 µM 11% | [12]; at 33.0 µM 28% | [13]; at 1.2 µM 1% | [13]; at 3.7 µM 1% | [13]; at 11.0 µM 3% | [13]; at 33.0 µM 22% | [14]; at 1.2 µM 4% | [14]; at 3.7 µM 11% | [14]; at 11.0 µM 30% | [14]; at 33.0 µM 65% | [15]; [17] 0% | [15]; [18] 64% | [15]; at 50.0 µM 68.8% | [16]; at 1.2 µM 22% | [16]; at 3.7 µM 54%
active: [1]; at 33.0 µM 70% | [1]; at 100.0 µM 91% | [5]; at 100.0 µM 82% | [7]; at 100.0 µM 86% | [8]; [18] 77% | [8]; at 50.0 µM 73.7% | [12]; at 100.0 µM 75% | [13]; at 100.0 µM 83% | [14]; at 100.0 µM 92% | [16]; at 11.0 µM 89% | [16]; at 33.0 µM 94% | [16]; at 100.0 µM 95%
